Measured values published in PubChem BioAssay (Tox21).
A number with no mark means an inactive call. Where a call stands in place of a potency, no number is given. Active and inactive are the calls of the source. Unless noted, calls follow the shape of the dose curve; as a rule, active = well fitted curve in the direction sought with a large enough effect in the repeat runs; inconclusive = weak or mixed curves; inactive = no such curve, though single readings can be large; an effect the other way counts as inactive or inconclusive.

Key:
[1] = qHTS assay to identify small molecule antagonists of the thyroid receptor (TR) signaling pathway - cell viability counter screen (AID 743064); details: GH3.TRE-Luc viability, CellTiter-Fluor, 24 h; series mostly up to 70.3 µM; also: nearly all actives have a fitted effect of over 50% in size; also: potency is read from the fitted curve at half-maximal effect
Method in brief: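 GH3.TRE-Luc rat pituitary cells dosed after 4 hr plating, co-stimulated with T3 at 1 nM final, incubated 23.5 h at 37 C. Viability measured in the same wells by CellTiter-Fluor fluorescence after 30 min further at 37 C.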

[2] = system: thyroid hormone receptor (rat, GH3 cells); assay: qHTS assay to identify small molecule agonists of the thyroid receptor (TR) signaling pathway (AID 743066; calls by dose curve); details: GH3.TRE-Luc cells, TR agonist luciferase, 24 h; series mostly up to 83.9 µM
[3] = target: Estrogen receptor (Homo sapiens) (UniProt P03372); assay: qHTS assay to identify small molecule antagonists of the estrogen receptor alpha (ER-alpha) signaling pathway (AID 743069; active = well fitted curve in the direction sought with a large enough effect in the signal ratio in the repeat runs, not every such curve was filed as active; inconclusive = weak or mixed curves, or effect the other way; inactive = no such curve, though single readings can be large or run the other way; the % refers to the signal ratio; also: potency is read from the fitted curve at half-maximal effect); details: HEK293 ER-alpha-UAS-bla, beta-lactamase ratio, antagonist mode; series mostly up to 69.4 µM
Method in brief: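 Reporter cells (ER-alpha-bla, HEK293 background) are conditioned overnight in stripped-serum medium (2% charcoal-stripped FBS). Compound and 17beta-estradiol exposure runs 18 hr at 37C, 5% CO2.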

[4] = qHTS assay to identify small molecule antagonists of the estrogen receptor alpha (ER-alpha) signaling pathway - cell viability counter screen (AID 743074; calls by dose curve;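 also: HEK293 cells carrying ER-alpha-UAS-bla reporter stimulated with 17beta-estradiol; nearly all actives have a fitted effect of over 45% in size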); details: ERalpha-bla HEK293 viability, CellTiter-Glo luminescence, 18 h; series mostly up to 69.4 µM
[5] = target: Estrogen receptor (Homo sapiens) (UniProt P03372); assay: qHTS assay to identify small molecule agonists of the estrogen receptor alpha (ER-alpha) signaling pathway (AID 743075; calls by dose curve;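 also: HEK293 GripTite cells with ER-alpha and UAS-driven beta-lactamase reporter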); details: HEK293 ER-alpha-UAS-bla, beta-lactamase FRET ratio, 18 h; series mostly up to 70.1 µM
[6] = qHTS assay to identify small molecule antagonists of the estrogen receptor alpha (ER-alpha) signaling pathway using the BG1 cell line (AID 743080; calls by dose curve;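 also: BG1 cells stimulated with 17beta-estradiol alongside compound; nearly all actives have a fitted effect of over 25% in size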; also: potency is read from the fitted curve at half-maximal effect); details: BG1Luc4E2 ERE-luciferase antagonist mode, luminescence; series mostly up to 70.3 µM
Method in brief: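 Quantitative HTS on the Tox21 10K library: BG1 cells with endogenous ER-alpha and ERE-luciferase reporter, 17beta-estradiol stimulation, 21.5 h compound exposure, luminescence endpoint with parallel fluorescence cytotoxicity counter-read.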

[7] = qHTS assay to identify small molecule antagonists of the estrogen receptor alpha (ER-alpha) signaling pathway using the BG1 cell line - cell viability counter screen (AID 743081); details: BG1Luc4E2 viability, CellTiter-Fluor, 22 h; series mostly up to 70.3 µM;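 also: compound given together with 17beta-estradiol as the ER stimulus; nearly all actives have a fitted effect of over 45% in size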; also: potency is read from the fitted curve at half-maximal effect
Aromatase (Homo sapiens) = Aromatase (Homo sapiens) (UniProt P11511); assay: qHTS assay to identify aromatase inhibitors (AID 743083); details: MCF-7 aro ERE, testosterone-driven ERE luciferase, 24 h; series mostly up to 70.3 µM; also: nearly all actives have a fitted effect of over 55% in size; also: potency is read from the fitted curve at half-maximal effect
[8] = target: Estrogen receptor (Homo sapiens) (UniProt P03372); assay: qHTS assay to identify small molecule agonists of the estrogen receptor alpha (ER-alpha) signaling pathway using the BG1 cell line (AID 743079); details: BG1Luc4E2 cells, ERE-luciferase agonist, 22 h; also: nearly all actives have a fitted effect of over 20% in size; also: potency is read from the fitted curve at half-maximal effect

Aromatase (Homo sapiens), sequence (P11511 whole entry, looked up): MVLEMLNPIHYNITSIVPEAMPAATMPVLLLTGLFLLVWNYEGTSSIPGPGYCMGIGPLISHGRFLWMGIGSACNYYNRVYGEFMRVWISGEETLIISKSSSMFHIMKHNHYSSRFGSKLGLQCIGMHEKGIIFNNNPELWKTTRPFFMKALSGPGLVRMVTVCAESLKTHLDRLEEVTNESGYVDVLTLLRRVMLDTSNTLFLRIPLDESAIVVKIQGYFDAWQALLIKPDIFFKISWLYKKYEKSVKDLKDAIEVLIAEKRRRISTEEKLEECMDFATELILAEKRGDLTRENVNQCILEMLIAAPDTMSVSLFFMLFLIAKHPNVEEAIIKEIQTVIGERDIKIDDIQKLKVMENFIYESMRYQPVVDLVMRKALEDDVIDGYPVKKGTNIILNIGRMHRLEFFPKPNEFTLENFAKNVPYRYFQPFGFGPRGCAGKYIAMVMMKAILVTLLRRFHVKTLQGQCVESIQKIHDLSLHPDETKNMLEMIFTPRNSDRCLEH
Estrogen receptor (Homo sapiens), sequence (P03372 whole entry, looked up): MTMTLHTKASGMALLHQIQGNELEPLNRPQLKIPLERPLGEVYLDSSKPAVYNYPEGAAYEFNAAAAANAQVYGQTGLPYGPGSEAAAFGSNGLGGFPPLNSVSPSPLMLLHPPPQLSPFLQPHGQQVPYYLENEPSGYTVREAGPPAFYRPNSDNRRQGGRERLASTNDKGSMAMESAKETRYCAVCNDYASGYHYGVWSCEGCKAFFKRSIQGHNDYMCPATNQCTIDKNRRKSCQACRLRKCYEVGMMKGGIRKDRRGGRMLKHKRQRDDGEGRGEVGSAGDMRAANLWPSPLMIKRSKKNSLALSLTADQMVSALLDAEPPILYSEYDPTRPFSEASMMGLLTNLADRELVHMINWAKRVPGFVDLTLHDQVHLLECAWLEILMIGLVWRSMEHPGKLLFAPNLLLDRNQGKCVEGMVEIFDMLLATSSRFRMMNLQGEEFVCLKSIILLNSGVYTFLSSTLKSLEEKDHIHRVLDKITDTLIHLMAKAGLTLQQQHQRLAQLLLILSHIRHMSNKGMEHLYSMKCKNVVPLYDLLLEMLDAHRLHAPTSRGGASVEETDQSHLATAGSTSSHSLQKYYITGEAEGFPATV

Row | SMILES | Potency [1] | Potency [2] | Potency [3] | outcome [4] | Potency [5] | Potency [6] | Potency [7] | Potency (Aromatase (Homo sapiens)) | activation ([8]; at 95 µM (top of the series)) [%] | Potency [8] | activation ([8]; at 70.3 µM (top of the series)) [%]
1 | ClC(Cl)Br | inactive | inactive | inactive | inactive | inactive | inactive | inactive | inactive | – | – | –
2 | CC(C)CC#N | inactive | – | inactive | inactive | inactive | – | inactive | inactive | 6.55 | – | –
3 | N#CC(CCc1ccc(Cl)cc1)(Cn1cncn1)c1ccccc1 (stereo not drawn) | 30.6 µM (active) | inactive | – | – | inactive | 61.1 µM (active) | inactive | 30.6 µM (active) | – | – | –
4 | ClCCOCOCCCl | inactive | inactive | – | inactive | – | – | inactive | inactive | – | – | –
5 | Nc1n[nH]c(N)n1 | inactive | inactive | – | inactive | – | – | inactive | inactive | – | – | –
6 | CN(C)CCc1ccc(O)cc1 | inactive | inactive | – | inactive | – | – | inactive | inactive | – | – | –
7 | CCCSP(=S)(OCC)Oc1ccc(Cl)cc1Cl (stereo not drawn) | inactive | inactive | inactive | inactive | – | inactive | inactive | inactive | – | 38.6 µM (active) | –
8 | CN(N=O)C(N)=O | inactive | inactive | – | – | – | – | inactive | inactive | – | – | –
9 | CNC(=O)Oc1ccccc1C1OCCO1 | inactive | inactive | inactive | – | inactive | inactive | inactive | inactive | – | – | -9.73
10 | COC(=O)C1=CCCN(C)C1 | inactive | – | inactive | inactive | inactive | inactive | inactive | inactive | – | – | 0.989
11 | COc1cccc2c1cc([N+](=O)[O-])c1c(C(=O)O)cc3c(c12)OCO3 | 3.06 µM (active) | inactive | 21.9 µM [inconclusive] (active) | – | inactive | – | 61.1 µM (active) | 10.9 µM (active) | – | – | –
12 | Nc1c(Br)cc([N+](=O)[O-])cc1[N+](=O)[O-] | 55.1 µM (active) | inactive | inactive | inactive | inactive | inactive | 31 µM (active) | inactive | – | – | –
